Test results taken from PubChem BioAssay (EPA / NIEHS).
Inconclusive results are not listed. The source made the active and inactive calls. How the source made its calls, unless noted: active means hit-call score of the fitted dose curve at least 0.9, where 1 is the maximum; inactive means score below 0.9.

Columns and labels:
[1] = ACEA_ER_80hr: ACEA Biosciences xCELLigence Real-Time Cell Analysis on Estrogen Receptor Agonism for Proliferation (AID 2282667; active means hit-call score of the fitted dose curve at least 0.9, where 1 is the maximum); conditions: T47D proliferation, impedance (xCELLigence), 80 h
How it was run: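 Real-time electrical impedance tracked growth of the human breast line T47D, with the 80 h post-dosing value used. Dosing spanned eight 1:4 steps down from a 100 uM final top concentration, run in duplicate.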

[2] = ATG_CRE_CIS: Attagene CIS-FACTORIAL HepG2 Assay for human cAMP Responsive Element (CRE) binding protein 3 (AID 2282926); conditions: HepG2 CRE cis-reporter, Attagene multiplexed mRNA; actives raise or lower the signal
How it was run: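 Assay format: transient reporter transfection of HepG2, 24 h treatment, total RNA isolation with DNase I step. Reporter abundance read by fluorescence after PCR and capillary separation; DMSO-normalised gain or loss fitting.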

[3] = target: CCAAT/enhancer-binding protein beta (Homo sapiens) (UniProt P17676); experiment: ATG_C_EBP_CIS: Attagene CIS-FACTORIAL HepG2 Assay for human CCAAT/Enhancer Binding Protein (C/EBP) beta (AID 2282927); conditions: HepG2 Attagene cis-factorial transcription factor reporter; actives raise or lower the signal
How it was run: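 Following a 24 h incubation with test chemical, transfected HepG2 cells yielded RNA whose reporter transcripts were quantified by RT-PCR and fluorescent capillary electrophoresis, with DMSO serving as baseline for bidirectional fitting.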

[4] = ATG_CMV_CIS: Attagene CIS-FACTORIAL HepG2 Assay for human CMV (Internal Marker) (AID 2282928); conditions: HepG2 CMV promoter reporter, transcription factor profiling; actives raise or lower the signal;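 further: endpoint acts as a background internal control marker rather than a target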
How it was run: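 Readout: fluorescent reporter cDNA fragments separated by capillary electrophoresis after RT-PCR and HpaI cut. Cells: HepG2 carrying transfected cis-promoter reporter constructs, dosed 24 h. Endpoint serves as background internal-marker control, fit bidirectionally versus DMSO.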

[5] = ATG_DR4_LXR_CIS: Attagene CIS-FACTORIAL HepG2 Assay for human Liver X Receptor (LXR), DR4 submotif (AID 2282929); conditions: HepG2 Attagene DR4 cis-reporter, mRNA transcription; actives raise or lower the signal
How it was run: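 Cells were transfected with multiple reporter transcription units, exposed to chemicals for 24 hours, then lysed for RNA. Reporter mRNA induction was measured by RT-PCR with capillary electrophoresis detection and fitted in both directions relative to DMSO.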

[6] = target: Aryl hydrocarbon receptor (Homo sapiens) (UniProt P35869); experiment: ATG_Ahr_CIS: Attagene CIS-FACTORIAL HepG2 Assay for human Aryl Hydrocarbon Receptor (Ahr) (AID 2282930); conditions: HepG2 AhR cis-factorial reporter transcription; actives raise or lower the signal
How it was run: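 Values derive from bidirectional fitting against DMSO negative control. Underlying signal: cis-element reporter mRNA in transiently transfected HepG2, harvested 24 h post-dose and measured by RT-PCR plus capillary electrophoresis.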

[7] = ATG_AP_1_CIS: Attagene CIS-FACTORIAL HepG2 Assay for human Activator Protein 1 (AP-1) (AID 2282931); conditions: HepG2 Attagene cis-factorial AP-1 reporter mRNA; actives raise or lower the signal
How it was run: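 Endogenous transcription-factor activity in human HepG2 liver cells is read through a cis-promoter reporter transcript, sampled 24 h after dosing. Detection uses RT-PCR with capillary electrophoresis; values come from bidirectional fitting relative to DMSO.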

[8] = ATG_AP_2_CIS: Attagene CIS-FACTORIAL HepG2 Assay for human Activator Protein 2 (AP-2) (AID 2282932); conditions: HepG2 AP-2 cis-reporter, Attagene transcription factor profiling; actives raise or lower the signal
How it was run: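 Cells (HepG2) transfected with promoter-driven reporter constructs, treated 24 h. Total RNA reverse-transcribed, reporter cDNA PCR-amplified, FAM-labelled by primer extension, digested, resolved by capillary electrophoresis. Activity fitted both directions versus DMSO.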

[9] = ATG_BRE_CIS: Attagene CIS-FACTORIAL HepG2 Assay for human Bone Morphogenetic Protein (BMP) Response Element (BRE) (AID 2282933); conditions: HepG2 BMP response element reporter, Attagene transcription factor profiling; actives raise or lower the signal
How it was run: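 After a 24 h chemical treatment, transiently transfected HepG2 cells were lysed for RNA; reporter transcripts were quantified by fluorescent RT-PCR and capillary electrophoresis, normalised to DMSO.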

[10] = target: Retinoic acid receptor alpha (Homo sapiens) (UniProt P10276); experiment: ATG_DR5_RAR_CIS: Attagene CIS-FACTORIAL HepG2 Assay for human Retinoic Acid Receptor Alpha (RARE), DR5 submotif (AID 2282934); conditions: HepG2 Attagene cis-factorial RARE DR5 reporter, mRNA; actives raise or lower the signal
How it was run: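 Endpoint fitted in both directions relative to DMSO as negative control. It reflects DR5 cis-element reporter mRNA induction in transiently transfected HepG2 cells, measured 24 h after dosing through RT-PCR and fluorescent capillary electrophoresis.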

[11] = target: Transcription factor E2F1 (Homo sapiens) (UniProt Q01094); experiment: ATG_E2F_CIS: Attagene CIS-FACTORIAL HepG2 Assay for human E2F Transcription Factor 1 (AID 2282935); conditions: HepG2 Attagene cis-reporter, E2F reporter RNA transcripts; actives raise or lower the signal
How it was run: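 First, HepG2 cells were transfected with reporter transcription units. Next, they were dosed for 24 h. Then RNA was isolated, converted to cDNA, PCR-amplified, FAM-labeled, HpaI-digested and analyzed by capillary electrophoresis.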

[12] = ATG_E_Box_CIS: Attagene CIS-FACTORIAL HepG2 Assay for human Enhancer Box (E-box) (AID 2282936); conditions: HepG2 E-box cis-reporter transcription, actives raise or lower the signal
How it was run: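 Endogenous transcription factor activity was sensed in human HepG2 liver cells through transfected cis-promoter reporter units. After 24 h of dosing, total RNA was reverse-transcribed and reporter cDNA resolved by capillary electrophoresis.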

[13] = ATG_M_61_CIS: Attagene CIS-FACTORIAL HepG2 Assay for M61 Transcription Factor (Internal Marker) (AID 2282937); conditions: HepG2 Attagene CIS-FACTORIAL M61 internal marker reporter; actives raise or lower the signal
How it was run: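 Cells were transfected with reporter units under cis-regulatory promoters, treated with chemicals for 24 h, then lysed for RNA. Reporter transcripts were quantified by RT-PCR and capillary electrophoresis, and activity was fitted bidirectionally against DMSO.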

[14] = ATG_EGR_CIS: Attagene CIS-FACTORIAL HepG2 Assay for human Early Growth Response 1 (EGR1) (AID 2282938); conditions: HepG2 Attagene CIS-FACTORIAL EGR reporter mRNA; actives raise or lower the signal
How it was run: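 Endogenous TF activity in HepG2 liver cells was gauged through cis-promoter reporter constructs transiently transfected. After 24 h dosing, reporter mRNA was quantified by RT-PCR and capillary electrophoresis, and curves fitted in both directions versus DMSO.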

[15] = ATG_M_19_CIS: Attagene CIS-FACTORIAL HepG2 Assay for M19 Transcription Factor (Internal Marker) (AID 2282939); conditions: HepG2 Attagene CIS-FACTORIAL M19 internal marker reporter; actives raise or lower the signal
How it was run: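 In this multiplexed cell assay, transiently transfected HepG2 reporter units report endogenous transcription-factor activity; after 24 hours of treatment, labelled reporter cDNA fragments are quantified by capillary electrophoresis and fitted bidirectionally against DMSO.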

[16] = ATG_ERE_CIS: Attagene CIS-FACTORIAL HepG2 Assay for Estrogen Response Element (ERE) (AID 2282940); conditions: HepG2 ERE cis-reporter, Attagene RNA transcript; actives raise or lower the signal
How it was run: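 Measuring endogenous transcription factor output, the assay doses transfected HepG2 cells for 24 hours and quantifies reporter transcripts by fluorescent RT-PCR and capillary electrophoresis, with DMSO as baseline.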

[17] = ATG_Ets_CIS: Attagene CIS-FACTORIAL HepG2 Assay for human Erythroblast Transformation Specific (ETS) (AID 2282941); conditions: HepG2 ETS cis-reporter transcription, actives raise or lower the signal
How it was run: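 RT-PCR/capillary electrophoresis fluorescence read-out of reporter mRNA; HepG2 transient multi-reporter transfection; 24 h compound exposure; gain or loss of signal fitted bidirectionally relative to DMSO.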

[18] = target: Hepatocyte nuclear factor 3-beta (Homo sapiens) (UniProt Q9Y261); experiment: ATG_FoxA2_CIS: Attagene CIS-FACTORIAL HepG2 Assay for human Forkhead box A2 (FOXA2) (AID 2282942); conditions: HepG2 cis-reporter transcription factor activity, 24 h; actives raise or lower the signal
How it was run: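 Endogenous transcription factor activity was read in HepG2 cells carrying transiently transfected cis-promoter reporter units. After 24 h dosing, reporter mRNA was quantified by RT-PCR and capillary electrophoresis, and values fitted bidirectionally versus DMSO.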

[19] = ATG_FoxO_CIS: Attagene CIS-FACTORIAL HepG2 Assay for human Forkhead box O (FoxO) (AID 2282943); conditions: HepG2 Attagene cis-reporter, FoxO element, mRNA; actives raise or lower the signal
How it was run: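 Values reflect reporter mRNA induction or loss in HepG2 cells 24 h post-dosing, fitted bidirectionally with DMSO as negative control and baseline. Detection used RT-PCR and fluorescence capillary electrophoresis.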

[20] = ATG_GATA_CIS: Attagene CIS-FACTORIAL HepG2 Assay for human GATA Binding Protein (AID 2282944); conditions: HepG2 GATA cis-element reporter, Attagene multiplex mRNA; actives raise or lower the signal
How it was run: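 Measures endogenous transcription factor-driven reporter mRNA in HepG2 cells transiently carrying cis-regulated constructs. 24 h dosing; RNA via oligo(dT) reverse transcription, PCR, HpaI digestion, capillary electrophoresis; fitted relative to DMSO.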

Measured: AC50

Sequence of CCAAT/enhancer-binding protein beta (Homo sapiens) (P17676 whole entry, looked up): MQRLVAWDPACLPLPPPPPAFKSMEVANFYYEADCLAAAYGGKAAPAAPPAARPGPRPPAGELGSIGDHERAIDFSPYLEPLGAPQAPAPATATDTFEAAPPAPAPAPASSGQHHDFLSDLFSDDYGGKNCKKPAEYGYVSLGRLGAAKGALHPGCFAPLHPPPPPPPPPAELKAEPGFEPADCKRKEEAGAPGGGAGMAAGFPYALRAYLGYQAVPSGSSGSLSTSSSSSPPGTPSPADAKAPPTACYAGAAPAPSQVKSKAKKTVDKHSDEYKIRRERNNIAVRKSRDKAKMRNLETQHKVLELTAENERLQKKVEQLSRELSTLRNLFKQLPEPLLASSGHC
Sequence of Aryl hydrocarbon receptor (Homo sapiens) (P35869 whole entry, looked up): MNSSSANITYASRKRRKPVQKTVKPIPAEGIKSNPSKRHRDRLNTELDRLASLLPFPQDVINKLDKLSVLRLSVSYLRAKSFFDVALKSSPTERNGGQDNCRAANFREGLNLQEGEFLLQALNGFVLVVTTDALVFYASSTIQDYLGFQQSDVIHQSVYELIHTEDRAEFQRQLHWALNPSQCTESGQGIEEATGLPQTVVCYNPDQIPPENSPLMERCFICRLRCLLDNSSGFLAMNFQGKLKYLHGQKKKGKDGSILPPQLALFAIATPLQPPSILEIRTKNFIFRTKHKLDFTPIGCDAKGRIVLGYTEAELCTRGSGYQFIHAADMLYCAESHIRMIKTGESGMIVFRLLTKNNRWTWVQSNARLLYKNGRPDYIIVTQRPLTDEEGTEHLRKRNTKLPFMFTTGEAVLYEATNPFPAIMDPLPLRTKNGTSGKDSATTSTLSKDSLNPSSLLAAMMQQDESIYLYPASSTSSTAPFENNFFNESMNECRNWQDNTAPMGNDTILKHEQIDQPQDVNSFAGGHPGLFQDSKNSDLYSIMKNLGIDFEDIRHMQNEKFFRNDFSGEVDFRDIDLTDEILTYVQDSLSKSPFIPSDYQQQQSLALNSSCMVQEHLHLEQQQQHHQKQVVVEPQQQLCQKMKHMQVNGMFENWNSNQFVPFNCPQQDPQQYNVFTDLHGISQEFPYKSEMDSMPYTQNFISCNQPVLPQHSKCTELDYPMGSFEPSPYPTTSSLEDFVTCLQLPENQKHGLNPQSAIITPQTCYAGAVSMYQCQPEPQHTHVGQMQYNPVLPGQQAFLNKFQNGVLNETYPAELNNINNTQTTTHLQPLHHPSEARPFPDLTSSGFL
Sequence of Transcription factor E2F1 (Homo sapiens) (Q01094 whole entry, looked up): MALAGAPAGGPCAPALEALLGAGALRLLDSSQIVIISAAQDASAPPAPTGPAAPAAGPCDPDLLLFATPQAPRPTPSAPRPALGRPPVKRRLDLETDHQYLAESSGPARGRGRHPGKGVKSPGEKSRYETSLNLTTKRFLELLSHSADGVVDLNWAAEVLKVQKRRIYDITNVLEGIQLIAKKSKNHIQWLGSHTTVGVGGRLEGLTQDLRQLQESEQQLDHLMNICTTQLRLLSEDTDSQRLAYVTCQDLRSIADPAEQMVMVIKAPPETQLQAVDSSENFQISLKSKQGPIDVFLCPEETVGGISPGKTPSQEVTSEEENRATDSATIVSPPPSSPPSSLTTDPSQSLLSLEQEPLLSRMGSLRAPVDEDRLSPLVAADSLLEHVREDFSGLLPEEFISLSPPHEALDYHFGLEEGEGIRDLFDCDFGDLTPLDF
Sequence of Retinoic acid receptor alpha (Homo sapiens) (P10276 whole entry, looked up): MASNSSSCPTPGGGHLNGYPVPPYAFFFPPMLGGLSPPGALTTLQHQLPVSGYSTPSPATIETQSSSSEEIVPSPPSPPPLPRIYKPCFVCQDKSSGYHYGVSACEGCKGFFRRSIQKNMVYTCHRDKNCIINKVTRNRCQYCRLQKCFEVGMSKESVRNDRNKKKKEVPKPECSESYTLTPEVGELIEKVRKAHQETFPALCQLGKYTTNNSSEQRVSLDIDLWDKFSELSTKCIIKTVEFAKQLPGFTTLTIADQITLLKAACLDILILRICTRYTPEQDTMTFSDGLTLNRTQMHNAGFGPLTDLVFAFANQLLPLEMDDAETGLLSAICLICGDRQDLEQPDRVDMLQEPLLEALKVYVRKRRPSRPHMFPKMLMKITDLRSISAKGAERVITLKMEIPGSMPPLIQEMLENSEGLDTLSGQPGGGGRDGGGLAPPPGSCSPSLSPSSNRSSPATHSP
Sequence of Hepatocyte nuclear factor 3-beta (Homo sapiens) (Q9Y261 whole entry, looked up): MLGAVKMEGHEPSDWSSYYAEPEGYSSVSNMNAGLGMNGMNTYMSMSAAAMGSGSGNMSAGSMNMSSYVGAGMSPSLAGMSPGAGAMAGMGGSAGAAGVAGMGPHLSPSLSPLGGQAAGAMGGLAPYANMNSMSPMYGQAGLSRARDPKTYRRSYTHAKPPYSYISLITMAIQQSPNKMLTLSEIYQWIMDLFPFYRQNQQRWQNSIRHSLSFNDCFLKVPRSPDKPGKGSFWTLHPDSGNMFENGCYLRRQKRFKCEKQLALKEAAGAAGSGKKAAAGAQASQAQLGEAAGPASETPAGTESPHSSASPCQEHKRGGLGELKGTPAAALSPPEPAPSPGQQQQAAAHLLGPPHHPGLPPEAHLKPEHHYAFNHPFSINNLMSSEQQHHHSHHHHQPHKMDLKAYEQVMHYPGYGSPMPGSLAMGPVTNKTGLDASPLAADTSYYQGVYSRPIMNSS

CC(C)OC(=O)c1ccccc1C(=O)OC(C)C
active: [16] 27.7 µM
inactive: all other assays above

COC(=O)CCC(F)(F)C(F)(F)C(F)(F)C(F)(F)F
active: [16] 6.98 µM
not listed: [17]
inactive: all other assays above

CCC(=O)OCCc1ccccc1
inactive: all assays above

N=C(N)C(F)(F)C(F)(F)C(F)(F)C(F)(F)C(F)(F)C(F)(F)C(F)(F)F
active: [3] 111 µM | [5] 211 µM | [7] 150 µM | [11] 199 µM | [12] 68.5 µM | [16] 38.6 µM | [20] 243 µM
inactive: all other assays above
